# Data taken from paper PMC7862700, “An all-to-all approach to the identification of sequence-specific readers for epigenetic DNA modifications on cytosine”.
# Experiments:
# Experiment in all cases: DAPPL (digital affinity profiling via proximity ligation, sequencing); 10 mM Tris-HCl pH 7.5, 50 mM NaCl, 1 mM DTT, 4% glycerol, room temperature, 30 min; GST-TFs on glutathione beads, 16-mer random dsDNA library, 0.1% formaldehyde crosslink after washing; high values mean tight binding
# FLI1 = biological target: T1, FLI1 (Homo sapiens, UniProt Q01543 1-452); details: protein: recombinant; tags: N-terminal GST; dsDNA, one strand shown
# T1 sequence: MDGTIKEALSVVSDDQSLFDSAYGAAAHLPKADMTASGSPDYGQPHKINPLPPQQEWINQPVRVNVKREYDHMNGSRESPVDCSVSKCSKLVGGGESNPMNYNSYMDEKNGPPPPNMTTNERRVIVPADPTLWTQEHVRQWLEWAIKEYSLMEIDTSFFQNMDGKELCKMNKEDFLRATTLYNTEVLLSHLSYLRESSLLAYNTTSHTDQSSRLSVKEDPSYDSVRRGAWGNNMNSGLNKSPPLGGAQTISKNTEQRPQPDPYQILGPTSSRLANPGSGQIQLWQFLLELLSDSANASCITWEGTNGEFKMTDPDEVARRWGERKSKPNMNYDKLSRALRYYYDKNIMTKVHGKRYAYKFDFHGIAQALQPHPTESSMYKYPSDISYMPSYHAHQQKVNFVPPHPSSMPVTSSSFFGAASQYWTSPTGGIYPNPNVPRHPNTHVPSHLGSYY
# Method in brief: (§1)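 In yeast, human transcription factors were expressed with a GST fusion, then pulled down on glutathione beads and given DNA barcodes. Pooled with a tag-only sample, they were exposed to 200 nmole of a 16-mer random double-stranded DNA library (Tris/NaCl/DTT/glycerol buffer, room temperature, 30 min), washed, crosslinked with 0.1% formaldehyde, proximity-ligated using BsaI/T4 ligase for 1 h at 37 °C, PCR-amplified and read on an Illumina NextSeq500. Each hexamer's frequency of reads for a factor, divided by the matching frequency for the tag-only sample, gives the binding signal.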
# ELK1 = biological target: T2, ELK1 (Homo sapiens, UniProt P19419 1-428); details: protein: recombinant; tags: N-terminal GST; dsDNA, one strand shown
# T2 sequence: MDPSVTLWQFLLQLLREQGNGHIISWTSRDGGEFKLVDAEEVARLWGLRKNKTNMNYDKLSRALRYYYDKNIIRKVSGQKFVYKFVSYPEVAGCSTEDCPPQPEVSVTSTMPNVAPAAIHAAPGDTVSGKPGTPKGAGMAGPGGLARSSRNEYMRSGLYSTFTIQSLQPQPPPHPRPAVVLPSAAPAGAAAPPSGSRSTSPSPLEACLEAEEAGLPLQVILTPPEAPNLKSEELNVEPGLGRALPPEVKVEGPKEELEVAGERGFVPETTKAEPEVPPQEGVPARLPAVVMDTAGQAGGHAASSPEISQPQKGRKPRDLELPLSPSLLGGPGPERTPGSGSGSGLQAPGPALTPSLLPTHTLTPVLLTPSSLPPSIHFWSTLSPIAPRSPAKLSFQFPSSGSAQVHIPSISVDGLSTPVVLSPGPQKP
# Method in brief: as §1
# GABPA = biological target: T3, GABPA (Homo sapiens, UniProt Q06546 1-454); details: protein: recombinant; tags: N-terminal GST; dsDNA, one strand shown
# T3 sequence: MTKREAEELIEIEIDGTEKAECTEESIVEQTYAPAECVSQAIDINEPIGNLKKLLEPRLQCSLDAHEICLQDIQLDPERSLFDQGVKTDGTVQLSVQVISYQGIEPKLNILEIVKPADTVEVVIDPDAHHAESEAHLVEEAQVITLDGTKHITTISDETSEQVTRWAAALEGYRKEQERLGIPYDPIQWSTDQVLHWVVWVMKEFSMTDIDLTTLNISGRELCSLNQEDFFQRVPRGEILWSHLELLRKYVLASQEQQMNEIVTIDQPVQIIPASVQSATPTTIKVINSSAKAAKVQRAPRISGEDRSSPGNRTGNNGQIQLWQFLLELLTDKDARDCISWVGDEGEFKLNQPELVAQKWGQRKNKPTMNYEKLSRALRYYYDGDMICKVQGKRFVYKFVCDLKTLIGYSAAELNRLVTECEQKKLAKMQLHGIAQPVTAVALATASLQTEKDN
# Method in brief: as §1
# ERG = biological target: T4, ERG (Homo sapiens, UniProt P11308 1-479); details: protein: recombinant; tags: N-terminal GST; dsDNA, one strand shown
# T4 sequence: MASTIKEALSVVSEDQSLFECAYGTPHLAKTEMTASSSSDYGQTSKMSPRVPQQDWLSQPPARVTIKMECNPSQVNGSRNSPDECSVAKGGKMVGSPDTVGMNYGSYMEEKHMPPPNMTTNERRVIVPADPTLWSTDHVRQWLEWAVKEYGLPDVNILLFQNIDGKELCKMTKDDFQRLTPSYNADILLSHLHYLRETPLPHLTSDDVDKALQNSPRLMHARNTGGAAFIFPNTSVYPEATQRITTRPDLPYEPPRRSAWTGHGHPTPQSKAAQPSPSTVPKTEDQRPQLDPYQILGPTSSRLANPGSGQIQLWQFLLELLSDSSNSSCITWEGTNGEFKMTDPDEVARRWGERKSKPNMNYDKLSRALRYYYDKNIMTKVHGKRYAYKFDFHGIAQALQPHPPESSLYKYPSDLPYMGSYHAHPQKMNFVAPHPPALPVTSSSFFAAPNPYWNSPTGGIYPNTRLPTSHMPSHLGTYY
# Method in brief: as §1
# ELF1 = ELF1 (Homo sapiens, UniProt P32519 1-619); details: protein: recombinant; tags: N-terminal GST; dsDNA, one strand shown
# Chain of ELF1 (P32519 whole entry): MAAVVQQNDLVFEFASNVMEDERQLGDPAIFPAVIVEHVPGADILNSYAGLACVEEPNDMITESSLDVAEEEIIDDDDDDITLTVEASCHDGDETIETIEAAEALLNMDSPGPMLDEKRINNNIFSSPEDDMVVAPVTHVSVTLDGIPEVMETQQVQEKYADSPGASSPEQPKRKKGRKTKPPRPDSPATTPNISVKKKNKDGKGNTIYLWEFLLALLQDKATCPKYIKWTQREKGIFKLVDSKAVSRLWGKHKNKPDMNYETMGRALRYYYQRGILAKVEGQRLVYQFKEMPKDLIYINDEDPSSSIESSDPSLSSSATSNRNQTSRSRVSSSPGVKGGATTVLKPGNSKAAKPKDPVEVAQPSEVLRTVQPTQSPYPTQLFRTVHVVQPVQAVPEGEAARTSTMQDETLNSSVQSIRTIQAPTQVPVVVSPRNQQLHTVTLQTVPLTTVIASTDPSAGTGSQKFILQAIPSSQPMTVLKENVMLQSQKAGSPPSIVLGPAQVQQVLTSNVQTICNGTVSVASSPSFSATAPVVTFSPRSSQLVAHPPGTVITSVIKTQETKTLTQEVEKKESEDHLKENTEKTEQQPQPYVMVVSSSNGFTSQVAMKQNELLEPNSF
# Method in brief: as §1
# EHF = biological target: T5, EHF (Homo sapiens, UniProt Q9NZC4 1-300); details: protein: recombinant; tags: N-terminal GST; dsDNA, one strand shown
# T5 sequence: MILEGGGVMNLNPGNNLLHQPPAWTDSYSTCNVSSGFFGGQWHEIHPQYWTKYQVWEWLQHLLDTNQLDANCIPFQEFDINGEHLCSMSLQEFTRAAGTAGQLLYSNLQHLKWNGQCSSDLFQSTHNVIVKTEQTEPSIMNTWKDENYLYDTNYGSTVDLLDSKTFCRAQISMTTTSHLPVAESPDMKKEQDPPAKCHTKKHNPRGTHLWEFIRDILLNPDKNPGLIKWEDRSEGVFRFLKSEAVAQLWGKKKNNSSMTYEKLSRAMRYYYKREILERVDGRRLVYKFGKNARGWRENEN
# Method in brief: as §1
# SPI1 = SPI1 (Homo sapiens, UniProt P17947 1-270); details: protein: recombinant; tags: N-terminal GST; dsDNA, one strand shown
# Method in brief: as §1
# SPIB = SPIB (Homo sapiens, UniProt Q01892 1-262); details: protein: recombinant; tags: N-terminal GST; dsDNA, one strand shown
# Chain of SPIB (Q01892 whole entry): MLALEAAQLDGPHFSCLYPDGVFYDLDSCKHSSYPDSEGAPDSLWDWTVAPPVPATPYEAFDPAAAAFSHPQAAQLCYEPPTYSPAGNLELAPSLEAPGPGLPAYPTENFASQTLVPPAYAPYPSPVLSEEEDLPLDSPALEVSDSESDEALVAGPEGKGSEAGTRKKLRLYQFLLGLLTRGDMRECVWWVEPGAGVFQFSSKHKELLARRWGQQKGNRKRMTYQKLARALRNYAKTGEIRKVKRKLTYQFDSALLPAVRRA
# Method in brief: as §1
# ELK3 = biological target: T6, ELK3 (Homo sapiens, UniProt P41970 1-407); details: protein: recombinant; tags: N-terminal GST; dsDNA, one strand shown
# T6 sequence: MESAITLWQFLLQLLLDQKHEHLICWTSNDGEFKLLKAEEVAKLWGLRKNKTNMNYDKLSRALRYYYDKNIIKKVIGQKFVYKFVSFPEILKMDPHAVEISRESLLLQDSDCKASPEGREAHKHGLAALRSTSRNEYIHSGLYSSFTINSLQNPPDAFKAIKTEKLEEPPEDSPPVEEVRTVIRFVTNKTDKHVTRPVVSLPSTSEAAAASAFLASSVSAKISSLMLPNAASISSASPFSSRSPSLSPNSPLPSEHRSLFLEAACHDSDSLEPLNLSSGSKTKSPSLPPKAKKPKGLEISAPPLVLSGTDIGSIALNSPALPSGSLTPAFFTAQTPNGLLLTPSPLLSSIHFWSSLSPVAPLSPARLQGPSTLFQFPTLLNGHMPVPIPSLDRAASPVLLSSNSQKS
# Method in brief: as §1
# FEV = biological target: T7, FEV (Homo sapiens, UniProt Q99581 1-238); details: protein: recombinant; tags: N-terminal GST; dsDNA, one strand shown
# T7 sequence: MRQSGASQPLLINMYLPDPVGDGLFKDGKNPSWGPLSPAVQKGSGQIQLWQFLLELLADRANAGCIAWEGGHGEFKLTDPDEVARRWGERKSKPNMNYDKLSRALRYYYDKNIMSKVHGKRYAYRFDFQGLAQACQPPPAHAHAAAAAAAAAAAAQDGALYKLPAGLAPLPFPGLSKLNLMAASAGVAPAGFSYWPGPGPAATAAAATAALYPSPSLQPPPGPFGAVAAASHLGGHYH
# Method in brief: as §1
# ETV5 = ETV5 (Homo sapiens, UniProt P41161 1-510); details: protein: recombinant; tags: N-terminal GST; dsDNA, one strand shown
# Chain of ETV5 (P41161 whole entry): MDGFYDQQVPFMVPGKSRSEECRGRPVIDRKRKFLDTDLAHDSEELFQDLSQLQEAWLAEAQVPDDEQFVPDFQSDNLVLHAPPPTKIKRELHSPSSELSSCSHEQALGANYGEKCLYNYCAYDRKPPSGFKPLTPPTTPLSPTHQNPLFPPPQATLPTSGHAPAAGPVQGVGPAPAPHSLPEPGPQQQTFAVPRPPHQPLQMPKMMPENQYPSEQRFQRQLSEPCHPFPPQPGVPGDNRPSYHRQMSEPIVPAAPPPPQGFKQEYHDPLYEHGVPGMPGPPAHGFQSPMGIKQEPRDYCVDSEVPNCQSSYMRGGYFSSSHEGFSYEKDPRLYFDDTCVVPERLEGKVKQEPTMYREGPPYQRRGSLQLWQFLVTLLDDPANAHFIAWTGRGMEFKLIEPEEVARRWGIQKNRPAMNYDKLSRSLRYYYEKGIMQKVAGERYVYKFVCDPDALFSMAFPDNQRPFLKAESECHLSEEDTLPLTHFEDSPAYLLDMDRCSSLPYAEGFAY
# Method in brief: as §1
# HSF1 = HSF1 (Homo sapiens, UniProt Q00613 1-529); details: protein: recombinant; tags: N-terminal GST; chain copies: 3; dsDNA, one strand shown
# Chain of HSF1 (Q00613 whole entry): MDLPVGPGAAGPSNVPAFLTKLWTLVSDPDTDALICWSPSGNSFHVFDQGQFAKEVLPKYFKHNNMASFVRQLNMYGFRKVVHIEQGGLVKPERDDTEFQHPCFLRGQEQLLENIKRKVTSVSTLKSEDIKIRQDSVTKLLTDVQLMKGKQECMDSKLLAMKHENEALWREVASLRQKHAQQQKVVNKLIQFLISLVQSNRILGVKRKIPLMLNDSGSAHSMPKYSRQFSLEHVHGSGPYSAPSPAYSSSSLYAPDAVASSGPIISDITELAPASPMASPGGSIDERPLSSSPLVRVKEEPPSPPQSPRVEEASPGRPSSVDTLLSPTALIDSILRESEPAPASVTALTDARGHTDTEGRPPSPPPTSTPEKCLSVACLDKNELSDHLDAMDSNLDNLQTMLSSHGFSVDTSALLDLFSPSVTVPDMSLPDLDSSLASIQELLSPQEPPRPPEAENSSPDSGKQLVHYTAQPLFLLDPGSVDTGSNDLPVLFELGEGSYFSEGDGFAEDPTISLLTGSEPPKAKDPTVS
# Method in brief: as §1
# SPIC = biological target: T8, SPIC (Homo sapiens, UniProt Q8N5J4 1-248); details: protein: recombinant; tags: N-terminal GST; dsDNA, one strand shown
# T8 sequence: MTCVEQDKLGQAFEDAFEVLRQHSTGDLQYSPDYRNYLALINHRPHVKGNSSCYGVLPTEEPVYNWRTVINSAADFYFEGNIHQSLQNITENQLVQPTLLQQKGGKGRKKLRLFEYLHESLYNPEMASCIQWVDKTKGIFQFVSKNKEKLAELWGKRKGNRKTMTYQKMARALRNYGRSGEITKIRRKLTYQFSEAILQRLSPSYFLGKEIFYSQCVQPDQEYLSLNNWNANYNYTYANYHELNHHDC
# Method in brief: as §1
# ELF4 = ELF4 (Homo sapiens, UniProt Q99607 1-663); details: protein: recombinant; tags: N-terminal GST; dsDNA, one strand shown
# Chain of ELF4 (Q99607 whole entry): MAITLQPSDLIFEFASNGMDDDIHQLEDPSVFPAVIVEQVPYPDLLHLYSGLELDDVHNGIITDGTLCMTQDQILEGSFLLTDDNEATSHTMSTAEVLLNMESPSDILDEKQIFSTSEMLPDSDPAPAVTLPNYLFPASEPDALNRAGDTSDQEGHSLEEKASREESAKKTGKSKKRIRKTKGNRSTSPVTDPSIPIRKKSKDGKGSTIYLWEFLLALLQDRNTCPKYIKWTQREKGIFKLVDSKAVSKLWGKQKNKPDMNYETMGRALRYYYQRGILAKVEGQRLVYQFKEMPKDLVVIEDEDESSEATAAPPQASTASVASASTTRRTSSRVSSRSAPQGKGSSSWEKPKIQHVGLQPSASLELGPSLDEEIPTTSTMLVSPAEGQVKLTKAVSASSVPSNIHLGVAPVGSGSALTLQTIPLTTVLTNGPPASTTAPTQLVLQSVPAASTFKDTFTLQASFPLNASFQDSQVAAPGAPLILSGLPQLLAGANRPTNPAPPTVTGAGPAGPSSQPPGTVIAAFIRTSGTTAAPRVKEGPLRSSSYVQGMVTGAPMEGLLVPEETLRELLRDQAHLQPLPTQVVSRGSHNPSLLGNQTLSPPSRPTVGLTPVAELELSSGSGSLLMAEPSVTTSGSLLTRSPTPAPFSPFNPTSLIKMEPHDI
# Method in brief: as §1
# ELK4 = biological target: T9, ELK4 (Homo sapiens, UniProt P28324-2 1-405); details: protein: recombinant; tags: N-terminal GST; dsDNA, one strand shown
# T9 sequence: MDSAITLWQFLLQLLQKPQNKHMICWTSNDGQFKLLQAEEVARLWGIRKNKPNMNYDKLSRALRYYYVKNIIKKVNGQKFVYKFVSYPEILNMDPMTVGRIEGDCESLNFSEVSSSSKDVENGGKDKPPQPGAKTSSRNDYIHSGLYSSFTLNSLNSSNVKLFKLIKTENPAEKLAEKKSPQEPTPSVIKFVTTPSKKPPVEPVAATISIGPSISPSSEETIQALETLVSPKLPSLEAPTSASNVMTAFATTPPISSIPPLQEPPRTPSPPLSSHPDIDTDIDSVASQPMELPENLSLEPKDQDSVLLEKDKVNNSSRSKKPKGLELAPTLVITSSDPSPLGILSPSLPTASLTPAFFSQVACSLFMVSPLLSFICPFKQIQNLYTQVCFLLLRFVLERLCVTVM
# Method in brief: as §1
# ETV2 = biological target: T10, ETV2 (Homo sapiens, UniProt O00321 1-342); details: protein: recombinant; tags: N-terminal GST; dsDNA, one strand shown
# T10 sequence: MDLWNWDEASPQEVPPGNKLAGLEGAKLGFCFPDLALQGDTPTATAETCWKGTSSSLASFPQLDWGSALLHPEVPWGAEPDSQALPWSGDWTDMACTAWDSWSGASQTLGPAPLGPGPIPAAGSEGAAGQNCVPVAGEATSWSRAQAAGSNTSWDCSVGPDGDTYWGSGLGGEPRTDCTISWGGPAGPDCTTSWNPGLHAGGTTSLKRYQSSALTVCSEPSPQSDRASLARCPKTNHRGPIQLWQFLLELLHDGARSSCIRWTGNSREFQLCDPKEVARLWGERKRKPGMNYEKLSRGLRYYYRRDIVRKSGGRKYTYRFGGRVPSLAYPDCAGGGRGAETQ
# Method in brief: as §1
# ELF3 = biological target: T11, ELF3 (Homo sapiens, UniProt P78545 1-371); details: protein: recombinant; tags: N-terminal GST; dsDNA, one strand shown
# T11 sequence: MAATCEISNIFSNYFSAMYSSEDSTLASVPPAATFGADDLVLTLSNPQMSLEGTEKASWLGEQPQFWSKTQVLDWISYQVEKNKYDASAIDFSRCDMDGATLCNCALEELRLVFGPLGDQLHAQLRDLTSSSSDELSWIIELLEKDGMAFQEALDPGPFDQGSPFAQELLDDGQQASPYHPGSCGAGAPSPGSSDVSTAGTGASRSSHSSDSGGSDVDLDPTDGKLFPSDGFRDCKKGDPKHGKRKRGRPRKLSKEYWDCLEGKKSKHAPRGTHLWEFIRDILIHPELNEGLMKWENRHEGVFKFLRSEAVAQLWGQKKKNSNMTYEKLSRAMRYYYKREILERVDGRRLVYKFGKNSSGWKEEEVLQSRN
# Method in brief: as §1
# CRX = CRX (Homo sapiens, UniProt O43186 1-299); details: protein: recombinant; tags: N-terminal GST; dsDNA, one strand shown
# Chain of CRX (O43186 whole entry): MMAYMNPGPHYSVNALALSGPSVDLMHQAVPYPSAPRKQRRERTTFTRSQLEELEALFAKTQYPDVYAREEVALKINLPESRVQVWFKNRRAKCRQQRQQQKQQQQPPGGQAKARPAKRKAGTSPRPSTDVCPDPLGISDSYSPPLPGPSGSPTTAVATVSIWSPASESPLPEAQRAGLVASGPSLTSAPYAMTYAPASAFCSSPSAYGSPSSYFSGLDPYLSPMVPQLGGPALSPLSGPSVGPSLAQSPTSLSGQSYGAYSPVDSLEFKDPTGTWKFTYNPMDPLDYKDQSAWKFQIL
# Method in brief: as §1
# ETV1 = ETV1 (Homo sapiens, UniProt P50549 1-477); details: protein: recombinant; tags: N-terminal GST; dsDNA, one strand shown
# Chain of ETV1 (P50549 whole entry): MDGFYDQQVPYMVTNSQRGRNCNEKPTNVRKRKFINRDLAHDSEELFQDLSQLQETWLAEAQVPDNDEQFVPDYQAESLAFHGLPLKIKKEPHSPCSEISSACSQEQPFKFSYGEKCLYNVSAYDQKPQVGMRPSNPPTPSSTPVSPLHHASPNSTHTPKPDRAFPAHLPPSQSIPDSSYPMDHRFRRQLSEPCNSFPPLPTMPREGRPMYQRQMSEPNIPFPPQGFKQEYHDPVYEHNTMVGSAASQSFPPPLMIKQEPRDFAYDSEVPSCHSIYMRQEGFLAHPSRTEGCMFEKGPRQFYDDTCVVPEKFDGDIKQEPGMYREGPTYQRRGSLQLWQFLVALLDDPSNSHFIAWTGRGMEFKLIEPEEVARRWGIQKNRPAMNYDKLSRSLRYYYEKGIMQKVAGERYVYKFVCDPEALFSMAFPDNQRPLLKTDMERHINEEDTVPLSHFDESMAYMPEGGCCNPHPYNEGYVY
# Method in brief: as §1
sequence,measurement,setting,value
TTAAGC,binding signal,FLI1,"1.18 fold enrichment (6-mer frequency, TF over GST control)"
same,binding signal,ELK1,"1.18 fold enrichment (6-mer frequency, TF over GST control)"
same,binding signal,GABPA,"1.24 fold enrichment (6-mer frequency, TF over GST control)"
same,binding signal,ERG,"1.15 fold enrichment (6-mer frequency, TF over GST control)"
same,binding signal,ELF1,"1.18 fold enrichment (6-mer frequency, TF over GST control)"
same,binding signal,EHF,"1.13 fold enrichment (6-mer frequency, TF over GST control)"
same,binding signal,SPI1,"1.1 fold enrichment (6-mer frequency, TF over GST control)"
same,binding signal,SPIB,"1.08 fold enrichment (6-mer frequency, TF over GST control)"
same,binding signal,ELK3,"1.18 fold enrichment (6-mer frequency, TF over GST control)"
same,binding signal,FEV,"1.18 fold enrichment (6-mer frequency, TF over GST control)"
same,binding signal,ETV5,"1.12 fold enrichment (6-mer frequency, TF over GST control)"
same,binding signal,HSF1,"2.25 fold enrichment (6-mer frequency, TF over GST control)"
same,binding signal,SPIC,"1.19 fold enrichment (6-mer frequency, TF over GST control)"
same,binding signal,ELF4,"1.22 fold enrichment (6-mer frequency, TF over GST control)"
same,binding signal,ELK4,"1.15 fold enrichment (6-mer frequency, TF over GST control)"
same,binding signal,ETV2,"1.03 fold enrichment (6-mer frequency, TF over GST control)"
same,binding signal,ELF3,"1.1 fold enrichment (6-mer frequency, TF over GST control)"
same,binding signal,CRX,"3.77 fold enrichment (6-mer frequency, TF over GST control)"
same,binding signal,ETV1,"1.11 fold enrichment (6-mer frequency, TF over GST control)"
